# Data published in PubChem BioAssay AID1508621 (National Center for Advancing Translational Sciences (NCATS), 2021).
# Records with an inconclusive call do not appear. A call without a number means that no potency is given here. The source made the active and inactive calls. Calls come from the whole dose curve; as a rule, active = well fitted inhibition curve with a large enough effect; inconclusive = small, poorly fitted or top-dose-only effect; inactive = no such curve, though single readings can be large or run the other way.
# Test: Confirmatory qHTS for Identification of Small Molecule Inhibitors of Huntingtin Promoter Activity; note: nearly all actives have a fitted effect of over 65% in size
# Conditions: HEK293 HTT promoter firefly luciferase reporter, 24 h; series mostly up to 57.5 µM
# How it was run: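 HEK293 luciferase reporter cells, 2,500/well, cultured 24 h, then exposed to compounds at up to 57.5 uM final for 24 h at 37C. Firefly luciferase luminescence read; normalized to vehicle (0%) and zero RLU (-100%).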
# Potency is the fitted concentration of half-maximal effect.
row,Structure (SMILES),Potency
1,O=C(Nc1ccccc1)c1ccc(Cl)c(S(=O)(=O)Nc2ccccc2)c1,inactive
2,CCN(CCCNC(=O)CSc1cc(=O)n(CC)c2ccccc12)c1ccccc1,inactive
3,COc1cccc(N2CCN(C(=O)c3ccc4nc(N5CCC(C)CC5)sc4c3)CC2)c1,8.49 µM (active)
4,CCOc1ccc(C(=O)Nc2ccc(S(=O)(=O)N3CCCCC3c3cccnc3)cc2)cc1 (stereo not given),21.3 µM (active)
5,CC(C)(C)C(=O)NCCc1nc2ccccc2n1CCCCOc1ccc(Cl)cc1,26.9 µM (active)
6,CCN(CC)S(=O)(=O)c1ccc(NC(=O)CCc2c(C)nc3cc(-c4ccc(Cl)cc4)nn3c2C)cc1,0.301 µM (active)
7,COc1ccc(NC(=O)Cn2c(SCc3ccc(F)cc3)nc3cccnc32)cc1OC,inactive
8,CCOc1ccc(C2=C(C(=O)CC)Sc3nncn3N2C(=O)CC)cc1,inactive
9,CCCCc1nc2cc(C=CC(=O)NO)ccc2n1CCN(CC)CC,inactive
10,C1=CCOCc2cc(ccc2OCCN2CCCC2)Nc2nccc(n2)-c2cccc(c2)OCC1,9.53 µM (active)
11,Cc1cc(NC(=O)c2cc(-c3ccc(Cl)cc3)on2)nn1Cc1ccc(Cl)cc1,inactive
12,O=C(CCCCCCNC(=O)c1cnc(N(c2ccccc2)c2ccccc2)nc1)NO,inactive
13,O=C1C2=C(Nc3ccccc3SC2c2ccc(C(F)(F)F)cc2)c2ccccc21 (stereo not given),19 µM (active)
14,COc1ccc(C2C=C(c3ccc(Br)cc3)Nc3nnnn32)c(OC)c1 (stereo not given),inactive
15,Cn1c(NCCN(CCO)CCCc2ccc([N+](=O)[O-])cc2)cc(=O)n(C)c1=O,inactive
